The supplement of paper PMC6805474
Values without a mark were called inactive.

Tested on: Schistosoma mansoni schistosomula (NMRI)
Assay: phenotypic severity score (0-4); higher = more antischistosomal effect, active = 2 or more
Details: 24 h; 10 µM
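Also: visual microscopic scoring of shape, motility and density changes versus 0.5% DMSO solvent controls, one point per descriptor, degeneracy or death scored 4, mean of duplicate wells.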

| SMILES | phenotypic severity score |
| --- | --- |
| CC1CCCCN1C(=O)NCCc1coc(-c2ccc(F)cc2)n1 (stereo unspecified) | 1 |
| COc1ccc(S(=O)(=O)Nc2ccc(CN3CCN(C(=O)c4cccc(C#N)c4)CC3)cc2)cc1 | 0 |
| Cc1cc(Cl)c(S(=O)(=O)N2CCCC2)cc1OCC(=O)NC1CCCCC1 | 0 |
| COc1cccc(CC(=O)N2CCC(n3c(C)nc4ccc(F)cc43)CC2)c1 | 1 |
| COc1cc(C2=NCCN2)ccc1-c1cn(-c2cccc(C3=NCCN3)c2)nn1 | 1 |
| O=C(Nc1cccc(Cl)c1)c1cnc(N2CCN(c3ccncc3)CC2)c(Cl)c1 | 2 (active) |
| CC[C@@H]([C@H](C)O)n1ncn(-c2ccc(N3CCN(c4ccc(OC[C@@H]5CO[C@@](Cn6cncn6)(c6ccc(F)cc6F)C5)cc4)CC3)cc2)c1=O | 3 (active) |
| NC(=O)c1cc(Br)ccc1OCCOc1ccccc1 | 1 |
| Cc1noc(C)c1C(=O)N1CCCC(c2[nH]c3c(C)cccc3c2-c2ccncc2)C1 (stereo unspecified) | 4 (active) |
| Cc1cc(Nc2ccncc2)n2nc(C)c(-c3ccccc3Cl)c2n1 | 0 |
| Nc1ncnc2c1ncn2[C@@H]1O[C@H](COS(=O)(=O)NC(=O)c2ccccc2O)[C@@H](O)[C@H]1O | 0 |
| CC(C)C(NC(=O)Cc1cccc2ccccc12)C(=O)Nc1cccc(C#N)c1 (stereo unspecified) | 0 |
| C[C@H]1COc2c(N3CCN(C)CC3)c(F)cc3c(=O)c(C(=O)O)cn1c23 | 0 |
| O=C(c1cc2ccccc2o1)N1CCN(Cc2ccc3c(c2)OCO3)CC1 | 0 |
| Cc1cnc(N2CCN[C@@H](Cc3ccccc3)C2)nc1Oc1ccc(-n2ccnc2)cc1 | 4 (active) |
| CCCNC(=O)N1CCC2(CC1)CC(=O)c1cc(C)ccc1O2 | 0 |
| COc1ccc2nc(C)cc(OCC(=O)Nc3ccccc3OC)c2c1 | 0 |
| COc1cc(NC(=O)Cc2nn(C)c(=O)c3ccccc23)ccc1Cl | 0 |
| O=C(Nc1cccnc1)c1c(O)c2cccc3c2n(c1=O)CC3 | 0 |

| SMILES | phenotypic severity score |
| --- | --- |
| OCc1ccc(-c2cncc(Nc3cccc(Cl)c3)c2)cc1 | 0 |
| CC(=O)N(CCN(C(=O)c1ccc(F)cc1)c1ccccc1)c1ccccc1 | 1 |
| CCCCc1ccc(NC(=O)Nc2ccc(O[C@H]3CCCC[C@@H]3N(C)c3ccccc3)c(F)c2)cc1 | 0 |
| CCc1c(C)nc(-n2nc(C)cc2NC(=O)c2ccccc2SC)[nH]c1=O | 0 |
| CC(C)(C)C(=O)N(CCCCCCN1C[C@H](O)[C@@H](O)[C@H](O)[C@H]1CO)C1CCCCCC1 | 0 |
| O=C(NC1CC1)c1ccc(N2CCC(Cc3ccccc3)CC2)nc1 | 0 |
| Cc1cc(O)nc(-n2nc(C)cc2C)n1 | 0 |
| CCc1ccccc1-n1c(C)cn2c3c(=O)n(C(C(=O)OC)C(C)C)c(=O)n(C)c3nc12 (stereo unspecified) | 1 |
| COc1ccc(N(CCc2cccc(C)n2)C(=O)C2CCCCC2)cc1 | 0 |
| CCc1cc(=O)n(C)c(SC(C)C(=O)Nc2ccc(F)cc2)n1 (stereo unspecified) | 0 |
| CO[C@@H](C(=O)N1Cc2[nH]nc(NC(=O)c3ccc(N4CCN(C)CC4)cc3)c2C1)c1ccccc1 | 0 |
| CN1CCCN(C(c2ccccc2)c2ccc(Cl)cc2)CC1 (stereo unspecified) | 0 |
| Cc1cc(Cl)ccc1NC(=O)CCc1ccc(S(=O)(=O)NCC(C)C)cc1 | 0 |
| O=C(Nc1ccc(N2CCNCC2)nc1)c1oc(-c2ccccc2)nc1C(F)(F)F | 0 |
| Cc1cccc(Cn2ccc(NC(=O)c3ccc4c(c3)OCO4)n2)c1 | 0 |
| CS(=O)(=O)c1ccccc1C(=O)N(Cc1ccccc1)c1ccccc1 | 0 |
| COC(=O)c1c(NC(=O)c2cc3ccccc3oc2=O)sc2c1CCN(Cc1ccccc1)C2 | 0 |
| Cc1ccccc1CN1CCC(O)(c2ccc(Cl)c(C(F)(F)F)c2)CC1 | 2 (active) |
| c1ccc(Oc2ccc(-c3cc(N4CCNCC4)[nH]n3)cc2)cc1 | 2 (active) |

Same assay, conditions: 48 h; 10 µM

| SMILES | phenotypic severity score |
| --- | --- |
| CC1CCCCN1C(=O)NCCc1coc(-c2ccc(F)cc2)n1 (stereo unspecified) | 0 |
| COc1ccc(S(=O)(=O)Nc2ccc(CN3CCN(C(=O)c4cccc(C#N)c4)CC3)cc2)cc1 | 0 |
| Cc1cc(Cl)c(S(=O)(=O)N2CCCC2)cc1OCC(=O)NC1CCCCC1 | 0 |
| COc1cccc(CC(=O)N2CCC(n3c(C)nc4ccc(F)cc43)CC2)c1 | 1 |
| COc1cc(C2=NCCN2)ccc1-c1cn(-c2cccc(C3=NCCN3)c2)nn1 | 0 |
| O=C(Nc1cccc(Cl)c1)c1cnc(N2CCN(c3ccncc3)CC2)c(Cl)c1 | 4 (active) |
| CC[C@@H]([C@H](C)O)n1ncn(-c2ccc(N3CCN(c4ccc(OC[C@@H]5CO[C@@](Cn6cncn6)(c6ccc(F)cc6F)C5)cc4)CC3)cc2)c1=O | 4 (active) |
| NC(=O)c1cc(Br)ccc1OCCOc1ccccc1 | 1 |
| Cc1noc(C)c1C(=O)N1CCCC(c2[nH]c3c(C)cccc3c2-c2ccncc2)C1 (stereo unspecified) | 4 (active) |
| Cc1cc(Nc2ccncc2)n2nc(C)c(-c3ccccc3Cl)c2n1 | 0 |
| Nc1ncnc2c1ncn2[C@@H]1O[C@H](COS(=O)(=O)NC(=O)c2ccccc2O)[C@@H](O)[C@H]1O | 0 |
| CC(C)C(NC(=O)Cc1cccc2ccccc12)C(=O)Nc1cccc(C#N)c1 (stereo unspecified) | 0 |
| C[C@H]1COc2c(N3CCN(C)CC3)c(F)cc3c(=O)c(C(=O)O)cn1c23 | 0 |
| O=C(c1cc2ccccc2o1)N1CCN(Cc2ccc3c(c2)OCO3)CC1 | 0 |
| Cc1cnc(N2CCN[C@@H](Cc3ccccc3)C2)nc1Oc1ccc(-n2ccnc2)cc1 | 4 (active) |
| CCCNC(=O)N1CCC2(CC1)CC(=O)c1cc(C)ccc1O2 | 0 |
| COc1ccc2nc(C)cc(OCC(=O)Nc3ccccc3OC)c2c1 | 0 |
| COc1cc(NC(=O)Cc2nn(C)c(=O)c3ccccc23)ccc1Cl | 0 |
| O=C(Nc1cccnc1)c1c(O)c2cccc3c2n(c1=O)CC3 | 0 |

| SMILES | phenotypic severity score |
| --- | --- |
| OCc1ccc(-c2cncc(Nc3cccc(Cl)c3)c2)cc1 | 0 |
| CC(=O)N(CCN(C(=O)c1ccc(F)cc1)c1ccccc1)c1ccccc1 | 0 |
| CCCCc1ccc(NC(=O)Nc2ccc(O[C@H]3CCCC[C@@H]3N(C)c3ccccc3)c(F)c2)cc1 | 0 |
| CCc1c(C)nc(-n2nc(C)cc2NC(=O)c2ccccc2SC)[nH]c1=O | 1 |
| CC(C)(C)C(=O)N(CCCCCCN1C[C@H](O)[C@@H](O)[C@H](O)[C@H]1CO)C1CCCCCC1 | 2 (active) |
| O=C(NC1CC1)c1ccc(N2CCC(Cc3ccccc3)CC2)nc1 | 0 |
| Cc1cc(O)nc(-n2nc(C)cc2C)n1 | 0 |
| CCc1ccccc1-n1c(C)cn2c3c(=O)n(C(C(=O)OC)C(C)C)c(=O)n(C)c3nc12 (stereo unspecified) | 0 |
| COc1ccc(N(CCc2cccc(C)n2)C(=O)C2CCCCC2)cc1 | 2 (active) |
| CCc1cc(=O)n(C)c(SC(C)C(=O)Nc2ccc(F)cc2)n1 (stereo unspecified) | 0 |
| CO[C@@H](C(=O)N1Cc2[nH]nc(NC(=O)c3ccc(N4CCN(C)CC4)cc3)c2C1)c1ccccc1 | 0 |
| CN1CCCN(C(c2ccccc2)c2ccc(Cl)cc2)CC1 (stereo unspecified) | 0 |
| Cc1cc(Cl)ccc1NC(=O)CCc1ccc(S(=O)(=O)NCC(C)C)cc1 | 0 |
| O=C(Nc1ccc(N2CCNCC2)nc1)c1oc(-c2ccccc2)nc1C(F)(F)F | 0 |
| Cc1cccc(Cn2ccc(NC(=O)c3ccc4c(c3)OCO4)n2)c1 | 0 |
| CS(=O)(=O)c1ccccc1C(=O)N(Cc1ccccc1)c1ccccc1 | 1 |
| COC(=O)c1c(NC(=O)c2cc3ccccc3oc2=O)sc2c1CCN(Cc1ccccc1)C2 | 3 (active) |
| Cc1ccccc1CN1CCC(O)(c2ccc(Cl)c(C(F)(F)F)c2)CC1 | 0 |
| c1ccc(Oc2ccc(-c3cc(N4CCNCC4)[nH]n3)cc2)cc1 | 2 (active) |
